37 compounds from PubChem BioAssay AID2665 (Vanderbilt High Throughput Screening Facility, 2010) can be followed below.

The structures appear in SMILES notation.

The target in this assay is Muscarinic acetylcholine receptor M1 (Rattus norvegicus) (UniProt P08482). As to the kind of experiment: potentiation of ACh response at hM5 and rM1 – CHO cells, calcium, ACh EC10, single 30 µM, SAR follow-up (AID 2665).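 Note: 100% = response to a maximal acetylcholine concentration.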 Particulars: rat M1 potentiation, CHO calcium; at 30 µM; stronger effect = higher value.
Regarding `O=C1C(=O)N(Cc2c(F)cccc2F)c2ccc(OC(F)(F)F)cc21`, the % ACh max response stood at 13.6%.
The value for `COc1ccc(CN2C(=O)C(=O)c3cc(F)ccc32)cc1` was 41.1%; that for `O=C1C(=O)N(Cc2ccccc2C(F)(F)F)c2ccccc21` was 37.9%; that for `O=C1C(=O)N(Cc2ccc(OC(F)(F)F)cc2)c2ccc(Cl)cc21` was 31.3%.
The value for `O=C1C(=O)N(Cc2ccc(F)cc2F)c2c(F)cccc21` was 64.4%; that for `Cc1ccccc1CN1C(=O)C(=O)c2cccc(F)c21` was 30.2%; that for `O=C1C(=O)N(Cc2ccc(OC(F)(F)F)cc2)c2c(Cl)cccc21` was 43.6%.
As to `O=C1C(=O)N(Cc2ccccc2C(F)(F)F)c2c(F)cccc21`, the % ACh max response is 41.3%.
The value for `COc1cccc(CN2C(=O)C(=O)c3c(Cl)ccc(Cl)c32)c1` was 13.3%; that for `COc1cccc(CN2C(=O)C(=O)c3cc(C)ccc32)c1` was 14.5%.
With `COc1cccc(CN2C(=O)C(=O)c3cccc(Cl)c32)c1`, the % ACh max response is 46.9%.
With `Cc1cccc2c1N(Cc1ccc(F)cc1F)C(=O)C2=O`, the % ACh max response is 32.6%.
Under `O=C1C(=O)N(Cc2ccc(OC(F)(F)F)cc2)c2c(Cl)ccc(Cl)c21` stands 16%; under `O=C1C(=O)N(Cc2ccc(F)cc2F)c2ccc(F)cc21`, 47.3%.
Regarding `O=C1C(=O)N(Cc2ccc(Br)cc2F)c2ccc(OC(F)(F)F)cc21`, the % ACh max response was determined as 11.6%.
Under `Cc1ccc2c(c1)C(=O)C(=O)N2Cc1ccccc1C` stands 20.2%.
Under `O=C1C(=O)N(Cc2ccccc2F)c2ccc(Cl)cc21` stands 23%; under `O=C1C(=O)N(Cc2ccccc2F)c2ccc(F)cc21`, 40.1%; under `Cc1ccccc1CN1C(=O)C(=O)c2cc(Cl)ccc21`, 27.6%.
Under `COc1ccc(CN2C(=O)C(=O)c3c(Cl)ccc(Cl)c32)cc1` stands 18.6%; under `Cc1cccc2c1N(Cc1ccccc1F)C(=O)C2=O`, 24.9%.
As to `O=C1C(=O)N(Cc2ccccc2F)c2c(Cl)ccc(Cl)c21`, the % ACh max response was 12.4%.
Under `O=C1C(=O)N(Cc2ccc(-c3ccc(Cl)nc3)cc2)c2ccccc21` stands 37.1%; under `O=C1C(=O)N(Cc2ccc(C(F)(F)F)cc2)c2ccc(Cl)cc21`, 44.1%; under `O=C1C(=O)N(Cc2ccccc2Cl)c2ccccc21`, 43.4%.
Take `COc1ccccc1-c1ccc(CN2C(=O)C(=O)c3ccccc32)cc1`: the % ACh max response was 47.6%.
Take `O=C1C(=O)N(Cc2ccc(C(F)(F)F)cc2)c2c(F)cccc21`: the % ACh max response stood at 60.9%.
Regarding `COc1ccc(CN2C(=O)C(=O)c3cccc(F)c32)cc1`, the % ACh max response came to 54.6%.
In the case of `O=C1C(=O)N(Cc2ccc(Br)cc2)c2c(Cl)ccc(Cl)c21`, the % ACh max response amounted to 12.1%.
Under `Cc1ccccc1CN1C(=O)C(=O)c2c(Cl)ccc(Cl)c21` stands 13.7%; under `O=C1C(=O)N(Cc2c(F)cccc2F)c2ccc(F)cc21`, 27.6%.
For `COc1ccc(CCN2C(=O)C(=O)c3ccccc32)cc1`, the % ACh max response turned out to be 38.6%.
The value for `COc1ccc(CN2C(=O)C(=O)c3cc(Cl)ccc32)cc1` was 20.3%; that for `O=C1C(=O)N(Cc2ccccc2F)c2ccccc21` was 38.9%.
Under `Cc1ccc2c(c1)C(=O)C(=O)N2Cc1ccc(C(F)(F)F)cc1` stands 22.9%; under `O=C1C(=O)N(Cc2ccc(OC(F)(F)F)cc2)c2c(F)cccc21`, 51.8%; under `O=C1C(=O)N(Cc2ccccc2C(F)(F)F)c2ccc(OC(F)(F)F)cc21`, 22.6%.
